The subject of test [1] is TRPC4 beta (transient receptor potential cation channel C4), mouse. The experiment in a line: activators of mouse TRPC4 channel, confirmation, cell-based, Fluo4 calcium, HEK293 TRPC4beta/mu-opioid, duplicates, 10 µM (AID 2426). To be noted: Fluo4 calcium fluorescence, at 10 µM; active compounds read high.
In test [2] the test system is transient receptor potential cation channel C4 beta (TRPC4), mouse. The experiment in a line: activators of mouse TRPC4 channel, confirmation, cell-based, second round, Fluo4, HEK293 TRPC4beta/mu-opioid, 1 µM (AID 2461;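 active means primary screen active and over 50% activation in each of two duplicate runs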). To be noted: Fluo4 calcium fluorescence, at 1 µM; active compounds read high.
Test [3] has as its system TRPC4 (transient receptor potential cation channel C4 beta), mouse. The test can be described thus: positive allosteric modulators of mouse TRPC4, confirmation, cell-based, second round, Fluo-4, HEK293 TRPC4beta/mu-opioid, 1 µM (AID 2554;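 active means primary screen hit whose fluorescence ratio, in both repeats, exceeds the weak agonist control mean by 3 SD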). To be noted: DAMGO EC20, Fluo-4 calcium flux, at 1 µM; active compounds read high.
For test [4], the system named is TRPC4 beta (transient receptor potential cation channel C4), mouse. The experiment in a line: positive allosteric modulators of mouse TRPC4, confirmation, cell-based, Fluo-4, HEK293 TRPC4beta/mu-opioid (AID 2555;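 active means primary screen hit whose calcium fluorescence ratio, in both repeats, exceeds the weak agonist control mean by 3 SD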). To be noted: DAMGO EC20, Fluo-4 calcium flux, at 10 µM; active compounds read high. In general terms: A change in cytosolic calcium serves as a functional read-out for many receptors and channels.

Test [5] deals with Short transient receptor potential channel 4 (Mus musculus) (UniProt Q9QUQ5). The test can be described thus: inhibitors of mouse TRPC4 channel, confirmation, cell-based, Fluo4, HEK293 TRPC4beta/mu-opioid (AID 2636;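 active means calcium signal cut by more than 3 SD below the full-agonist control yet still positive, in both repeats and the earlier primary screen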). To be noted: DAMGO, Fluo4 calcium flux, at 10 µM; active compounds read high.
For test [6] the target is unchanged. The experiment in a line: inhibitors of mouse TRPC4 channel, confirmation, cell-based, second round, Fluo4, HEK293 TRPC4beta/mu-opioid, 1 µM (AID 2637;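 active means calcium signal ratio cut to more than 3 SD under the fully stimulated control mean yet still positive, in both repeats and the primary screen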;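 on inhibition: percent of integrated ratio relative to wells lacking test compound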). To be noted: Fluo4 calcium flux, DAMGO, at 1 µM; active compounds read high.
Test [7] has the same target. The test can be described thus: mouse TRPC4 channel activators, dose response, cell-based, HEK293 TRPC4/mu-opioid, Fluo-4 calcium (AID 434937;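 active means primary screen activator hit with a dose response curve and TRPC4 channel activation at any tested dose; inactive means no activation, no dose response, or not a primary hit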).
For test [8] the target is unchanged. The test can be described thus: TRPC4 positive allosteric modulators, dose response, cell-based, HEK293 TRPC4/mu-opioid, Fluo-4 calcium, EC20 DAMGO (AID 434941;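 active means earlier screen potentiator hit that boosts the TRPC4 ion channel at some dose, with a dose response; inactive means no potentiation, no dose response, or not a prior hit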;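 further: calcium entry triggered by an EC20 dose of DAMGO at the co-expressed mu-opioid receptor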).
For test [9], the target named is Short transient receptor potential channel 6 (Mus musculus) (UniProt Q61143). The test can be described thus: inhibition of mouse TRPC6 channel, confirmation, selectivity assay for TRPC4 inhibitor project, cell-based, HEK293, membrane potential dye, duplicate (AID 434948;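 active means active in primary screen and both duplicates, each dropping signal beyond three positive-control SD with fluorescence still positive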). To be noted: HEK293 TRPC6, membrane potential dye fluorescence, at 10 µM, stimulated with maximal-effect acetylcholine; active compounds read high.

The target is the same in test [10]. The experiment in a line: activation of mouse TRPC6 channel, confirmation, selectivity assay for TRPC4 activator project, cell-based, HEK293, membrane potential dye, duplicate (AID 434950;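 active means membrane potential signal rise above negative control mean plus 3 SD in both duplicates, also active in the earlier TRPC4 screen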). To be noted: HEK293 TRPC6, membrane potential fluorescence, at 10 µM; active compounds read high.
The target is the same in test [11]. The experiment in a line: TRPC6 potentiation by TRPC4 potentiator hits, confirmation, selectivity assay for TRPC4 potentiator project, HEK293 cells, membrane potential dye, duplicate (AID 434952;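 active means compound raising the membrane signal above positive-control mean plus 3 SD in both repeats, and a primary screen hit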). To be noted: HEK293 TRPC6, membrane potential dye fluorescence, at 10 µM, maximal acetylcholine added after compound; active compounds read high.
Test [12] concerns the target Short transient receptor potential channel 4 (Mus musculus) (UniProt Q9QUQ5). The test can be described thus: calcium flux activators in TRPC4/5HT1a cells, counter-screen for TRPC4 activator project, cell-based, second counter screen, HEK293 TRPC4/5HT1a, Fluo-4 (AID 434977;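 active means calcium signal rise above buffer-control mean plus 5 SD in both duplicates, and also a hit in the primary screen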). To be noted: Fluo-4 calcium flux, at 10 µM; active compounds read high.
Test [13] is described as follows: calcium flux inhibitors in TRPC4/5HT1a cells, confirmation, counter-screen for TRPC4 inhibitor project, cell-based, second counter screen, HEK293 TRPC4/5HT1a, Fluo-4 (AID 434978;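 active means primary screen active whose calcium signal fell more than 3 SD beyond the full-serotonin control mean in both duplicate plates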;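 on outcome: serotonin given first at submaximal then at maximal dose after compound preincubation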). To be noted: Fluo-4 calcium flux, at 10 µM, serotonin added to trigger calcium flux; active compounds read high.
The test system of test [14] is TRPC4 (mouse), co-expressed with 5HT1a in HEK293. The test can be described thus: calcium flux potentiators in TRPC4/5HT1a cells, confirmation, counter-screen for TRPC4 potentiator project, cell-based, second counter screen, HEK293 TRPC4/5HT1a, Fluo-4 (AID 434979;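 active means signal rise over 3 SD above mean of control wells given weak agonist, in both repeats and first screen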). To be noted: Fluo-4 calcium flux, at 10 µM, serotonin added at its EC20 dose; active compounds read high.
The nature of test [15]: calcium flux activation in mu-opioid HEK293 cells, confirmation, counter-screen for TRPC4 activator project, cell-based, HEK293 mu-opioid receptor line (AID 449723;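 active means hit in primary screen, with calcium signal over 5 SD above buffer well mean in both duplicates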;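 further: counter screen cells carry the mu-opioid receptor alone and lack TRPC4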). To be noted: Fluo-4 calcium fluorescence, at 10 µM; active compounds read high.
Test [16] can be described thus: calcium flux enhancement in mu-opioid HEK293 cells, confirmation, counter-screen for TRPC4 allosteric potentiator project, cell-based, HEK293 mu-opioid receptor line (AID 449724;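 active means calcium signal rise more than 3 SD above the low-dose agonist control mean, in both duplicate plates and the primary screen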;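 further: HEK293 cells carrying mu-opioid receptor only with no TRPC4 channel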). To be noted: Fluo-4 calcium flux, at 10 µM, compound added before EC20 DAMGO stimulus; active compounds read high.

For part of these data: Measured potencies and affinities stand elsewhere. The source made the active and inactive calls.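 How the source made its calls, unless noted: active means fluorescence ratio normalized to control raised more than 50% in primary screen plus both repeat runs; inactive means the rest.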

Sequence of Short transient receptor potential channel 4 (Mus musculus) (Q9QUQ5 whole entry, looked up): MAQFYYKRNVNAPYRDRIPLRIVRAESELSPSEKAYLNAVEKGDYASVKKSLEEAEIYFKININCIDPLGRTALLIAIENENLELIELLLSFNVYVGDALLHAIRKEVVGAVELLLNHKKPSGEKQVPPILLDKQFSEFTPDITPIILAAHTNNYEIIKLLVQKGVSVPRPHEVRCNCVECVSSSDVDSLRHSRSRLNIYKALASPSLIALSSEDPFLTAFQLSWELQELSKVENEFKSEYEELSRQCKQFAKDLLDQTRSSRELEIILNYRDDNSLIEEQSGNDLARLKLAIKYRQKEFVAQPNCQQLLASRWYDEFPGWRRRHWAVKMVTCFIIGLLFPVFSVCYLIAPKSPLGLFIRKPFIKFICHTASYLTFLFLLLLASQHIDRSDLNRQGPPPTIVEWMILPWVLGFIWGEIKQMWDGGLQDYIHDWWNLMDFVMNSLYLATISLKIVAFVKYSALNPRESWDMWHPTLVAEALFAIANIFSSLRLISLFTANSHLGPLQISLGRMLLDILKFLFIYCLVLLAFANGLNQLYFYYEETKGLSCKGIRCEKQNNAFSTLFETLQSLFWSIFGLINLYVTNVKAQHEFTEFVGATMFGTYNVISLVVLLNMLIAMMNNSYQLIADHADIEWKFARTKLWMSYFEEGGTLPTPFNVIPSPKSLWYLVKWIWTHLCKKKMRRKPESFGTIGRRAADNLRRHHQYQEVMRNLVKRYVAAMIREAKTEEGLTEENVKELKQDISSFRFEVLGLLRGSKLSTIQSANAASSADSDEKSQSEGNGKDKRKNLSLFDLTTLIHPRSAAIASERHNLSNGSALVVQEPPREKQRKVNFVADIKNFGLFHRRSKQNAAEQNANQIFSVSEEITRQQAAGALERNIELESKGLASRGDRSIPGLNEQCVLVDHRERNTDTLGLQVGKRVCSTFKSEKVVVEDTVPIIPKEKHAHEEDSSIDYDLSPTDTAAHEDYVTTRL
Sequence of Short transient receptor potential channel 6 (Mus musculus) (Q61143 whole entry, looked up): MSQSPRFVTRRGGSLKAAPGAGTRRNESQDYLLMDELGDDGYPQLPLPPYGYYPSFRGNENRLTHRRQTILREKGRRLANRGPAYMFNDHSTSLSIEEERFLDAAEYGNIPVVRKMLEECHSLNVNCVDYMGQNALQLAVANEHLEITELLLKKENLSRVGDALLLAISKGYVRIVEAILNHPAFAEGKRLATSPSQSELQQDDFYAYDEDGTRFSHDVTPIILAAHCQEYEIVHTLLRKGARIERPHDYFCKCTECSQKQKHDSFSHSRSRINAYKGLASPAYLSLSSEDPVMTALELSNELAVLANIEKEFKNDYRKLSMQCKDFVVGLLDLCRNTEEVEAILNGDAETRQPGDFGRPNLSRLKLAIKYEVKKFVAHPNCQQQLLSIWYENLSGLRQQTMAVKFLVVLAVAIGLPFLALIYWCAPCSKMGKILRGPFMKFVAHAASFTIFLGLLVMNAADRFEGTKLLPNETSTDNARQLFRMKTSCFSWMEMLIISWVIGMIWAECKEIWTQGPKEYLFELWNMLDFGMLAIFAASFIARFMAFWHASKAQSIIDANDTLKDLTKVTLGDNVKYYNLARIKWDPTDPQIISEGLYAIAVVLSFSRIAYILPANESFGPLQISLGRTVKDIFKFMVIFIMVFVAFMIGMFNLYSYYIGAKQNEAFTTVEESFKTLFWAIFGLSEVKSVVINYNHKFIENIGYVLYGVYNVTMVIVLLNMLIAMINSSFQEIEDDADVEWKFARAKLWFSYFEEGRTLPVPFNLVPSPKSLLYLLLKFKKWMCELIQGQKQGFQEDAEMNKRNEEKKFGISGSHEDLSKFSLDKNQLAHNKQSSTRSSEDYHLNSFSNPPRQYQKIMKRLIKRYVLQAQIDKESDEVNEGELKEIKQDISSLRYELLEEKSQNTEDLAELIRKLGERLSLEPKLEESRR

In the case of `COc1cc(CNC2CCCC2)c(Br)cc1OC1CCCC1`, the outcome in test [1], in test [2], in test [3], in [4], in [6] and in [7] was inactive. Further, the result in [8], in test [10], in test [11], in test [12], in test [13] and in [14] was inactive. The outcome in [15] and in test [16] was inactive. The inhibition in test [5] was 95% (active); in test [9] it was 53% (active).

`Cc1ccc(Cn2c(=N)n(CC(O)c3ccco3)c3ccccc32)cc1` (stereo not given): the outcome in test [1], in test [2], in test [3], in [4], in [7] and in [8] was inactive. Also, the call in test [10], in [11], in [12], in test [14], in [15] and in test [16] was inactive. The inhibition in [5] was 94% (active); in [6] it was 63% (active); in [9], 37% (active); in test [13] it was 17.1% (active).

In the case of `COc1cc2ccccc2c2c1CCCC2=O`, the result in test [1], in [2], in test [3], in test [4], in test [6] and in test [7] was inactive. The result in test [8], in test [9], in test [10], in test [11], in test [12] and in test [14] was inactive. Also, the result in test [15] and in [16] was inactive. Besides, the inhibition was 85% (active) in [5] and 26.2% (active) in test [13].

Turning to `COc1ccccc1CNCc1ccc(OC)c2ccccc12`, the outcome in test [1], in test [2], in test [3], in [4], in [6] and in test [7] was inactive. The result in test [8], in [9], in test [10], in [11], in [12] and in [14] was inactive. The result in [15] and in test [16] was inactive. Besides, the results for the inhibition in test [5] and in test [13] were 96% (active) and 31% (active), respectively.

On to `COc1ccc(C2=NN(C(=O)c3ccccc3)C(c3ccc(OC)c(OC)c3)C2)c(O)c1` (stereo not given), for which the outcome in [1], in test [2], in test [3], in test [4], in test [6] and in test [7] was inactive. The result in test [8], in test [9], in [10], in test [11], in [12] and in [13] was inactive. Besides, the result in test [14], in test [15] and in test [16] was inactive. In [5], the inhibition is 66% (active).

For `Cn1cc(CN2CCCCC2CO)c(-c2ccc(Oc3ccccc3)cc2)n1` (stereo not given), the result in test [1], in test [2], in test [3], in test [4], in [7] and in test [8] was inactive. In addition, the compound was classed as inactive in test [9], in [10], in test [11], in [12], in test [14] and in test [15]. Further, the outcome in test [16] was inactive. In addition, the results for the inhibition in [5], in [6] and in [13] were 86% (active), 41% (active) and 39.6% (active), respectively.

As for `CC1(C)CC2CC(C)(CN2C(=O)c2cc(-c3ccc(O)cc3)on2)C1` (stereo not given), the result in [1], in test [2], in test [3], in test [4], in test [6] and in test [7] was inactive. The outcome in test [8], in [9], in test [10], in [11], in test [12] and in test [14] was inactive. The outcome in test [15] and in test [16] was inactive. Moreover, the figures for the inhibition in [5] and in test [13] were 81% (active) and 31.1% (active), respectively.

With `Cc1ccccc1N1CC(O)(c2cccs2)[N+]2=C1CCCC2` (stereo not given), the outcome in test [1], in test [2], in test [3], in [4], in test [5] and in [6] was inactive. In addition, the outcome in test [7], in test [8], in [9], in [10], in [11] and in [12] was inactive. The outcome in test [13], in test [14], in [15] and in test [16] was inactive.

`COc1ncnc2sc3c(c12)CCCC3`: the outcome in test [1], in test [2], in test [3], in test [4], in test [6] and in test [7] was inactive. Moreover, the result in test [8], in test [9], in test [10], in [11], in test [12] and in test [13] was inactive. For the same compound, the outcome in [14], in test [15] and in test [16] was inactive. Further, the inhibition in test [5] is 93% (active).

Turning to `COc1ccccc1CC(Cc1nc2ccccc2[nH]1)c1nc2ccccc2[nH]1` (stereo not given), the outcome in [1], in [2], in test [3], in test [4], in [7] and in test [8] was inactive. The result in test [9], in test [10], in test [11], in test [12], in [13] and in test [14] was inactive. Further, the result in [15] and in [16] was inactive. In addition, the inhibition is 83% (active) in test [5] and 52% (active) in [6].

`CCOC(=O)C1CCN(C2CCN(C(=O)c3oc4c(C)c(C)ccc4c3C)CC2)CC1`: the result in [1], in [2], in test [3], in test [4], in [6] and in test [7] was inactive. Also, the result in test [8], in test [9], in test [10], in test [11], in test [12] and in test [13] was inactive. For the same compound, the result in [14], in test [15] and in test [16] was inactive. For the same compound, in test [5], the inhibition is 95% (active).

On to `Cc1cc(C)c2nc(C)cc(N/N=C/c3ccc(O)cc3)c2c1`, for which the outcome in test [1], in test [2], in test [3], in test [4], in test [6] and in [7] was inactive. The result in [8], in test [10], in [11], in test [12], in [13] and in test [14] was inactive. In addition, the outcome in test [15] and in test [16] was inactive. The inhibition was 91% (active) in test [5] and 35% (active) in [9].

`CN(Cc1cnn(C)c1)C(=O)c1ccc(OC2CCN(CCc3ccccc3)CC2)cc1`: the result in test [1], in [2], in test [3], in test [4], in [7] and in [8] was inactive. Further, the result in [9], in test [10], in test [11], in test [12], in test [13] and in [14] was inactive. The result in test [15] and in test [16] was inactive. Moreover, the inhibition in test [5] was 88% (active); in test [6], 59% (active).

As for `Cc1ccn2cc(CCNC(=O)c3ccc(Br)o3)nc2c1`, the outcome in test [1], in test [2], in [3], in [4], in test [6] and in [7] was inactive. For the same compound, the result in test [8], in test [9], in [10], in [11], in [12] and in test [14] was inactive. The outcome in test [15] and in [16] was inactive. Further, the values for the inhibition in test [5] and in test [13] were 89% (active) and 34.1% (active), respectively.

As for `CC(C)CCN1CCN(Cc2ccsc2)CC1CCO` (stereo not given), the result in [1], in test [2], in test [3], in [4], in test [7] and in [8] was inactive. The result in [9], in [10], in [11], in test [12], in test [14] and in test [15] was inactive. For the same compound, in test [16], the outcome was inactive. The inhibition in [5] is 90% (active); in [6], 45% (active); in test [13] it was 33.8% (active).

The term inhibition denotes the share of the control response that was lost under treatment.

These data come from PubChem BioAssay.
